# Compound activity (PubChem)
# Sampled rows, rich in hits. Any-hit rate of the full collection: about 5.4%.
# Granule exo inh: blocks lytic granule exocytosis | AID 651702 | inhibition, % at 10 µM | actives 0.66% (n = 360,000) | TALL-104 LAMP-1 surface exposure, flow cytometry; cells stimulated with thapsigargin and PMA;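 active = inhibition above about 55%, limit read from the data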
# SMARCA2 act: SMARCA2 function activation, primary screen; actives 1% (n = 370,000); AID 652017; MG213 cells, MMTV-luciferase reporter, dexamethasone, overnight; activation, % at 9.1 µM; in the data active = activation above about 7.8%;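 also: 0% = vehicle wells and 100% = reference activator wells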
# GASC-1 inh: human JMJD2C demethylase inhibition; Q9H3R0; actives 0.069% (n = 330,000); inhibition, % at 2.35 µM; GST-JMJD2C(1-420) H3K9me3 demethylation, DELFIA europium; AID 2099;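 active = more than half of a compound's replicate wells show inhibition beyond 50%, single wells judged on their own value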;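 also: signal counts dimethyl H3K9 product captured on neutravidin plate; 0% = median of DMSO wells and 100% = 0.3 times that DMSO median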
# Target sequence (Q9H3R0 1-420 limits assumed): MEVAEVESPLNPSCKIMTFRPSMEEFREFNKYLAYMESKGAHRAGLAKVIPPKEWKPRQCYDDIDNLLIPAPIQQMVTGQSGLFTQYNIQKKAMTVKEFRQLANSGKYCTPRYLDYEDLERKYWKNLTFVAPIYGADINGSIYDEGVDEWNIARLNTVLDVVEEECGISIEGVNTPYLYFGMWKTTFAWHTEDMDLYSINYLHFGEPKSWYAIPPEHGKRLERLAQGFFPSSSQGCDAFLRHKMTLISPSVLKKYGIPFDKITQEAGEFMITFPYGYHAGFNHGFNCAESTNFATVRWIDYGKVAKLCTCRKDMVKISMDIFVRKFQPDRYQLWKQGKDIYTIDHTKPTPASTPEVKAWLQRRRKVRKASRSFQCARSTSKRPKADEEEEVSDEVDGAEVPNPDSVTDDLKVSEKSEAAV
# beta cell repl: MIN6 beta-cell proliferation induction. actives 0.29% (n = 330,000). proliferation, % at 10 µM. MIN6 cells proliferation, ATPlite luminescence, 48 h; cells starved in 0.2% serum; 100% = growth in 10% serum;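 active = compounds whose signal lies at least 3.5 SD above the mean of all wells on their plate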;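 also: 0% = DMSO-treated cells in low-serum medium and 100% = 10% serum control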
# ALR H2O2 inh: inhibitors of human sulfhydryl oxidase ALR. P55789. purified ALR, DTT oxidation, H2O2 HRP-luminol luminescence. inhibition, % (test concentration not listed). actives 3.8% (n = 290,000);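 active = mean replicate inhibition above about 79%, with every replicate also reaching it, limit read from the data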
# M18AAP inhibitor: PfM18AAP enzyme inhibition. inhibition, % at 7.35 µM. recombinant PfM18AAP, H-Glu-NHMec fluorogenic cleavage. actives 1.2% (n = 290,000);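 active = inhibition above the campaign mean inhibition over all tested compounds plus 3 SD, cut at about 28% in these data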;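 also: 0% = plate median of test compound wells and 100% = 2 mM ZnCl2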
# SMARCA2 conf: confirmation of SMARCA2 (BRM) function activators; shares compounds with SMARCA2 act; MG213 cells, MMTV-luciferase with dexamethasone, luminescence, overnight; MG213 cells expressing E1A, Rb sequestered; DMSO wells 0%, reference activator 100%; activation, % at 9.1 µM; actives 30% (n = 3,500); AID 652260;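 active = activation above its plate's cutoff, the mean activation of tested wells plus 3 SD, cut at about 7.9% in these data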
# GAL4-VP16 Luc: GAL4-VP16 reporter activation counter-screen | activation, % at 9.1 µM | AID 686939 | shares compounds with SMARCA2 act | actives 41% (n = 3,500) | HEK293 GAL4-VP16 pG5luc reporter, luciferase luminescence; scaled: DMSO wells 0%, SAHA wells 100%;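 active = activation above the solvent-only control well mean plus 3 SD, averaged across control plates, cut at about 5.2% in these data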
# * marks the source's active call; other numbers are inactive results; . = no result shown; ! = a repeat was not active.
SMILES,Granule exo inh,SMARCA2 act,GASC-1 inh,beta cell repl,ALR H2O2 inh,M18AAP inhibitor,SMARCA2 conf,GAL4-VP16 Luc
COc1ccc(-c2cn3cc(C(=O)NN)ccc3n2)cc1,-2,11*,6,-1,.,3,8.8*,5.4*
N#C/C(=C/c1cccs1)c1nc2ccccc2[nH]1,4,9.3*,-26,-2,-2,4,24*,4
O=C(CCl)NC1CCCc2ccccc21 (stereo unspecified),0,9.3*,11,-2,.,6,-2,-1
COc1ccc(Cn2ccc3ccc(-c4ccc5ccn(Cc6ccccc6F)c5c4)cc32)cc1,.,-4,.,.,.,.,.,.
CCCc1cc2c(O)ccc(O)c2c(=O)o1,.,0,.,.,.,.,.,.
CC12CCC3C(CCC4CC(O)CCC43C)C1CC(=O)C2 (stereo unspecified),-1,-1,.,.,.,.,.,.
Cc1ccc2nc(-c3cccc(Br)c3)c(Cc3ccccc3)n2c1,-3,10*,.,.,.,.,2,5
COc1cccc(CNC(=O)[C@H]2CCCN2C(=O)[C@H]2CCCN2C(=O)c2ccc(F)c(F)c2)c1,.,-2,.,.,.,.,.,.
C/C(=N\OC(=O)Nc1ccc(Cl)cc1)c1ccc(F)c(F)c1,8,5,13,-3,56,-3,.,.
O=C(NN=C1CCCCCC1)c1ccc2c(c1)OCO2,-2,10*,-22,2,23,18,3,4
CC(C)CNc1ccc2c(c1)OC[C@@H](CC(C)C)NS2(=O)=O,.,-3,.,.,.,.,.,.
Fc1ccc(/C=N/Nc2nccnc2Cl)cc1,-8,9.5*,-4,0,9,5,8.4*,7.8*
C=CCNc1ncnc2c1cnn2-c1ccc(Cl)cc1,5,12*,-1,-3,-2,-2,8.3*,12*
COc1cccc(NC(=O)CSc2nc3ccccc3c(=O)n2Cc2cccs2)c1,3,8.9*,-3,1,-5,-4,-5,-1
N#C/C(=C/c1cc[nH]c1)C(N)=S,5,8.6*,-5,0,.,11,-4,1
CCn1c(/C=C/c2c(C)n(CC)c3ccccc23)nc2ccccc2c1=O,-5,1,-4,0,-5,1,.,.
Cc1ccccc1C(=O)N(C)[C@H]1C[C@H]2c3[nH]c4c(-c5ccccc5)cccc4c3CCN2C[C@H]1[C@H](C)O,.,-3,.,.,.,.,.,.
O=C(c1ccc(F)cc1Cl)N(Cc1ccccn1)CC1CCCO1 (stereo unspecified),.,3,.,.,.,.,.,.
CC(=O)c1cccc(-c2ccnc3c2CC(C(=O)NCc2ccc(N4CCN(C)CC4)cc2)O3)c1 (stereo unspecified),5,8.7*,.,.,.,.,3,5
Cc1cc(NS(=O)(=O)c2ccc(NC(=O)CSc3nnc(-c4cnccn4)n3-c3ccccc3)cc2)nc(C)n1,.,2,.,.,.,.,.,.
Cc1ccc(NC(=S)NC2CC3CCCC(C2)N3Cc2ccco2)cc1 (stereo unspecified),-1,10*,-7,2,-2,-13,-2,2
COc1ccc2nc(C)cc(Nc3ccc(N4CCN(C)CC4)cc3)c2c1,24,74*,-5,-6,96*,4,133*,-1
O=C(NCc1ccc(F)cc1)c1c2c(nc3ccccc13)CCC2,0,9.4*,6,0,-2,6,3,2
Cc1ccnc(NC(=O)CCCOc2cc(=O)n(C)c3ccccc23)c1,1,22*!,-3,-2,-5,-8,9.1*,0
COc1ccc(NC(=O)C[C@H]2C(=O)N(C3CCCCC3)C[C@@H]2CSC)cc1,-1,8.3*,.,.,.,.,-2,1
CC(C)C1N=C2c3ccccc3N=C(SCC(=O)NCCc3ccc(S(N)(=O)=O)cc3)N2C1=O (stereo unspecified),1,9.4*,-14,-2,-8,-13,-2,-1
